Measurements as given in PubChem BioAssay (NCATS).

Experiment: Cell Proliferation Assay against the TMD8 Cell Line (AID 651645);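 also: cells exposed to compound for 48 h before reading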
Conditions: TMD8 DLBCL cell line proliferation/viability; at 46.1 µM (top of the series)
Text: One class of targeted therapeutics showing early clinical success in killing of ABC DLBCL lines are small molecule inhibitors of the Bruton tyrosine kinase (BTK) 11.
Prior to any combination assays, using an NCATS developed oncology compound library called the Mechanism of Interrogation Plate (MIPE), two well studied ABC DLBCL lines (TMD8 and HBL1) were screened using a cell viability assay (CellTiterGlo) and a 12-point titration series for each single agent. These initial experiments offered insight into the concentration range that offered the best coverage of activity and non-activity to assure relevant data is generated. In addition to the viability signature associated with this library, we examined the apoptotic response of each agent versus the TMD8 line as judged by caspase 3/7 activation. Activity was assayed at both 8 and 16 hour time-points to gain an appreciation of which agents induced an apoptotic response in a reasonable timeframe from a therapeutic exposure perspective. MIPE was also assayed for single agent viability in a human mesenchymal stem cell (hMSC) line as a surrogate of each library member's potential therapeutic index.
A total of 500 log growing TMD8 cells are seeded per well in 5 uL of a RPMI with glutamine (or Glutamax), without phenol red plus 5% FBS and 1X Pen/Strep into 1536 -solid white high base tissue culture treated Greiner One Bio Plates (789173-F) using a multidrop combi dispenser and a small sterile cassette. Compounds and controls totaling 23nL per well (negative control DMSO and positive control 9.2 uM Bortezomib-final) are immediately added to the plates using a 1536 head pin tool from Kalypsys. The plates are then covered with stainless steel gasket lids from Kalypsys and incubated for 48 hours at 37C under 95% relative humidity with 5% CO2. After 48 hours, the plates are removed and allowed to reach room temperature before 3 uL of Cell Titer Glo reagent (Promega) is added using an Aurora Flying Reagent Dispenser Bioraptor. The plates are then spun at 1000 rpms to remove bubbles and incubated for 15 minutes at room temperature before read on a ViewLux using a luminescent filter with a 10 second exposure. The relative luciferase units are used to calculated percent activity using DMSO as 100% and Bortezomib as 0%.

| Structure (SMILES) | viability (% of control) |
| --- | --- |
| O=C(Nc1ccc(OC(F)(F)F)cc1)c1sccc1NCc1ccnc2ccccc12 | 9.29% |
| CC(C)(C)c1[nH]cnc1C=c1[nH]c(=O)c(=Cc2ccccc2)[nH]c1=O | 1.63% |
| CCCCc1ccc(NS(=O)(=O)c2ccc(C)c(C(=O)N3CCN(c4cccc(C)c4C)CC3)c2)cc1 | 9.89% |
| Cc1cccc(Nc2nc(N[C@@H]3CCCC[C@H]3N)ncc2C(N)=O)c1 | 2.81% |
| CCOC(=O)[C@@H](N)CCC(=O)N[C@@H](CSCc1ccccc1)C(=O)N[C@@H](C(=O)OCC)c1ccccc1 | 62.4% |
| CCN(CC)CCCCNc1nc2cc(Cl)c(Cl)cc2nc1-c1ccc(-c2cccs2)s1 | 1.61% |
| CCCCCCCCCCCCCC(=O)N[C@H](CO)[C@H](O)c1ccc([N+](=O)[O-])cc1 | 4.37% |
| COc1cc2nccc(Oc3ccc(NC(=O)Nc4cc(C)on4)c(Cl)c3)c2cc1OC | 6.06% |
| O=C1C(CCC(O)c2ccc(F)cc2)C(c2ccc(O)cc2)N1c1ccc(F)cc1 (stereo not given) | 87.2% |
| NC(=O)c1ccc(N(C(N)=O)c2c(F)cccc2F)nc1-c1ccc(F)cc1F | 81.2% |
| Cc1csc(-c2nnc(Nc3ccc(Oc4ncccc4-c4ccnc(N)n4)cc3)c3ccccc23)c1 | 4.09% |
| CC(O)=C(C#N)C(=O)Nc1ccc(C(F)(F)F)cc1 | 43.6% |
| Cc1cc2c(cc1C1(c3ccc(C(=O)O)cn3)CC1)C(C)(C)CCC2(C)C | 79.3% |
| CNC(=O)c1cc(COc2nnc(Nc3ccc(Cl)cc3)c3ccoc23)ccn1 | 39.7% |
| CCC=CC[C@H]1C(=O)CC[C@@H]1CC(=O)OC | 114% |
| COc1c(C)cnc(Cn2cnc3c(Cl)nc(N)nc32)c1C | 13.8% |
| CC1=C[C@@H]2[C@@H]([C@@H](O)C[C@@]3(C)[C@H]2C[C@@H](C)[C@]3(O)C(=O)CO)[C@@]2(C)Cc3cnn(-c4ccccc4)c3C=C12 | 0.486% |
| Nc1ccc(-c2ccc3ncc4ccc(=O)n(-c5cccc(C(F)(F)F)c5)c4c3c2)cn1 | 9.02% |
| CC(=O)Nc1cccc(-n2c(=O)n(C3CC3)c(=O)c3c(Nc4ccc(I)cc4F)n(C)c(=O)c(C)c32)c1 | 0.993% |
| CCNC(=O)c1noc(-c2cc(C(C)C)c(O)cc2O)c1-c1ccc(CN2CCOCC2)cc1 | 7.59% |

| Structure (SMILES) | viability (% of control) |
| --- | --- |
| CC(C)C[C@@H](C(=O)N[C@H](C(=O)OC1CCCC1)c1ccccc1)[C@H](O)C(=O)NO | 4.45% |
| O=C(Nc1cccc(Cl)c1)Nc1ncc(CCNc2ncnc3ccsc23)s1 | 1.73% |
| CCc1cc(-c2n[nH]c(C)c2-c2ccc3c(c2)OCCO3)c(O)cc1O | 38.2% |
| CC(C)Oc1cc(Nc2nc(N[C@@H](C)c3ccc(F)cn3)ncc2Cl)[nH]n1 | 0.843% |
| CN(C)CCN(C)C(=O)c1ccc(NC(=O)Nc2ccc(-c3nc(N4CCOCC4)c4ccn(CC(F)(F)F)c4n3)cc2)cc1 | 0.807% |
| Cc1nn(Cc2ccccc2Cl)c(C)c1CN(C)CC(O)COc1ccc(Cl)cc1 (stereo not given) | 9.51% |
| CCCCn1c(=O)n(Cc2ccccc2F)c(=O)c2[nH]c(Cc3ccc(NC(C)=O)cc3)nc21 | 5.19% |
| CCC(=O)N1CCN(c2ccc(-n3c(=O)ccc4cnc5ccc(-c6cnc7ccccc7c6)cc5c43)cc2C(F)(F)F)CC1 | 3.32% |
| Cc1ccc(C(=O)N(CCCN)[C@@H](c2nc3cc(Cl)ccc3c(=O)n2Cc2ccccc2)C(C)C)cc1 | 0.587% |
| CNC(=O)c1cc(Oc2ccc(NC(=O)Nc3ccc(Cl)c(C(F)(F)F)c3)c(F)c2)ccn1 | 3.02% |
| COc1cc2c(cc1OC)CC(=O)N(CCCN(C)C[C@H]1Cc3cc(OC)c(OC)cc31)CC2 | 108% |
| CC(=O)NCCC(=O)N[C@@H](CCC(N)=O)C(=O)N[C@@H](CO)C(=O)N[C@@H](CCC(N)=O)C(=O)N[C@@H](CCC(N)=O)C(=O)N[C@H](C(=O)N[C@@H](Cc1ccccc1)C(=O)N[C@]1(C)CCCCCCC=CCCC[C@@](C)(C(=O)N[C@@H](CCC(N)=O)C(=O)N[C@@H](CC(N)=O)C(N)=O)NC(=O)[C@H](CC(C)C)NC(=O)[C@H](CC(C)C)NC(=O)[C@@H](CCCNC(=N)N)NC(=O)[C@H](Cc2c[nH]c3ccccc23)NC(=O)[C@H](CC(C)C)NC(=O)[C@H](CC(N)=O)NC1=O)[C@H](C)O | 22.4% |
| COc1cccc(OC)c1-c1cc(C(=O)NC2(C(=O)O)C3CC4CC(C3)CC2C4)nn1-c1ccnc2cc(Cl)ccc12 (stereo not given) | 69% |
| COc1ccc(CCN(C)CCCOc2ccc(S(=O)(=O)c3[nH]c4ccccc4c3C(C)C)cc2)cc1OC | 4.97% |
| OCCn1cc(-c2ccc3c(c2)CCC3=NO)c(-c2ccncc2)n1 | 80.7% |
| COc1nc(C)cnc1NS(=O)(=O)c1cccnc1-c1ccc(-c2nnco2)cc1 | 116% |
| Cc1ccc(NC(=O)c2ccc(CN3CCN(C)CC3)cc2)cc1Nc1nc(-c2cccnc2)cs1 | 8.7% |
| O=C(O)c1ccc(O)c2ncc(N3CCOCC3)cc12 | 77.1% |
| Cn1cc(-c2ccc3nnc(Sc4ccc5ncccc5c4)n3n2)cn1 | 74.4% |
| Cc1c(C(=O)Nc2ccc(N3C[C@@H](C)O[C@@H](C)C3)nc2)cccc1-c1ccc(OC(F)(F)F)cc1 | 48.4% |
